# Laboratory results: paper PMC7862700, “An all-to-all approach to the identification of sequence-specific readers for epigenetic DNA modifications on cytosine”
# What was measured:
# Experiment in all cases: DAPPL (digital affinity profiling via proximity ligation, sequencing); 10 mM Tris-HCl pH 7.5, 50 mM NaCl, 1 mM DTT, 4% glycerol, room temperature, 30 min; GST-TFs on glutathione beads, 16-mer random dsDNA library, 0.1% formaldehyde crosslink after washing; high values mean tight binding
# Conditions in all cases: protein: recombinant; tags: N-terminal GST; dsDNA, one strand shown
# ELK1 = biological target: T1, ELK1 (Homo sapiens, UniProt P19419 1-428)
# T1 sequence: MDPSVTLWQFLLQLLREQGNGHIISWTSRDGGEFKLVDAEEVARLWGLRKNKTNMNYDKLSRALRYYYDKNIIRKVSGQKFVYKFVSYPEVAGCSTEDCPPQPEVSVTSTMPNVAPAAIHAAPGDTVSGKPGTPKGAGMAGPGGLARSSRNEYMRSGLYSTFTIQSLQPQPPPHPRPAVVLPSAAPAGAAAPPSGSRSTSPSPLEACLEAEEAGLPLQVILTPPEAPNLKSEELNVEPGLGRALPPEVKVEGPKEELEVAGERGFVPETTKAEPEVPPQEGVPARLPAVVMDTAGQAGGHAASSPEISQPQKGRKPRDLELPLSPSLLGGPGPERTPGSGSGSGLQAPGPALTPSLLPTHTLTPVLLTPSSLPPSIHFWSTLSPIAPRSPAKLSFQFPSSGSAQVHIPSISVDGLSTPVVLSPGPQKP
# In short: (§1)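 Beads coated with glutathione captured GST-fused human transcription factors that had been expressed in yeast, and the factors were then given DNA barcodes and pooled with a tag-only sample. The pools were incubated with 200 nmole of a random double-stranded 16-mer DNA library in Tris/NaCl/DTT/glycerol buffer for 30 min at room temperature, washed, crosslinked with 0.1% formaldehyde and proximity-ligated with BsaI/T4 ligase at 37 °C for 1 h. PCR amplification and Illumina NextSeq500 sequencing came last. Binding signal is each hexamer's read frequency for a factor divided by its frequency for the tag-only sample.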
# GABPA = biological target: T2, GABPA (Homo sapiens, UniProt Q06546 1-454)
# T2 sequence: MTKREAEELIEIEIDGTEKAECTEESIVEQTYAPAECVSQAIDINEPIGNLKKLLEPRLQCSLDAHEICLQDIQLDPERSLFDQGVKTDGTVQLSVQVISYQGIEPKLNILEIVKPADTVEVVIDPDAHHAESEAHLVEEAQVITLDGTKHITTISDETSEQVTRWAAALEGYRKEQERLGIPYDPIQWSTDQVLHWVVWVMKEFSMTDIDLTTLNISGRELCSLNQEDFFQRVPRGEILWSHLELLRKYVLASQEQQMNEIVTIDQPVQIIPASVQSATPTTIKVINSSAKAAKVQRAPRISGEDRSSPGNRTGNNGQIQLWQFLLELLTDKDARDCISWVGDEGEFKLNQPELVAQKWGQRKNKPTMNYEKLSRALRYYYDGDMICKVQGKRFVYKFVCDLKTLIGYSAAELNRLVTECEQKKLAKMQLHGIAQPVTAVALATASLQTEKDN
# In short: as §1
# ERG = biological target: T3, ERG (Homo sapiens, UniProt P11308 1-479)
# T3 sequence: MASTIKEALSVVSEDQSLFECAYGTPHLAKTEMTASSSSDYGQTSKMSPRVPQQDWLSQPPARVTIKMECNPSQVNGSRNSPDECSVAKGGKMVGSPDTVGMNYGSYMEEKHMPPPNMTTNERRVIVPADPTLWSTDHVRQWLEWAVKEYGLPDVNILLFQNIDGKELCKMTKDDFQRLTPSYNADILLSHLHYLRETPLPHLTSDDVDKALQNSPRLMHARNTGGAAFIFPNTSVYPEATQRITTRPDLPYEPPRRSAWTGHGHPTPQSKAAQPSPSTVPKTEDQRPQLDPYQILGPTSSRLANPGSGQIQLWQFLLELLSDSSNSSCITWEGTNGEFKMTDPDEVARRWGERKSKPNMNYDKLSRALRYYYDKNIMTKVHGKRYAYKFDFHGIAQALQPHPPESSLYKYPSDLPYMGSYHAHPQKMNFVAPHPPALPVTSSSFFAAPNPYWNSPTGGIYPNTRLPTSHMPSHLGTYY
# In short: as §1
# ELF1 = ELF1 (Homo sapiens, UniProt P32519 1-619)
# Chain of ELF1 (P32519 whole entry): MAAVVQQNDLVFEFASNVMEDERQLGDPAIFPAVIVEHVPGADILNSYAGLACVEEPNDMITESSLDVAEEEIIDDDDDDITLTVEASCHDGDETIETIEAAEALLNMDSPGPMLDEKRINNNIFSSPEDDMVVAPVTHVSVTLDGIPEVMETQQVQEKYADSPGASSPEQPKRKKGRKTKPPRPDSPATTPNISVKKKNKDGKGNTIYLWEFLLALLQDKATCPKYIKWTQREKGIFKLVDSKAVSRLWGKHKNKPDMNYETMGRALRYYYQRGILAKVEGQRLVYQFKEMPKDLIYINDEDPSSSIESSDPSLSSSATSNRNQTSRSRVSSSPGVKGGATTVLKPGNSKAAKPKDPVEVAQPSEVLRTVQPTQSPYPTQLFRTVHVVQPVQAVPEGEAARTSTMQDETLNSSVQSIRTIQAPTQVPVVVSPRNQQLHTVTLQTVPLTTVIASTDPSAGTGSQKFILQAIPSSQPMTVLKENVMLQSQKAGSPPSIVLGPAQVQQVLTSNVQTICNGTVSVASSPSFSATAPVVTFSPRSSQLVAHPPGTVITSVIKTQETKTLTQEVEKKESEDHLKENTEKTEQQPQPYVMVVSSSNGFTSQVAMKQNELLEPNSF
# In short: as §1
# EHF = biological target: T4, EHF (Homo sapiens, UniProt Q9NZC4 1-300)
# T4 sequence: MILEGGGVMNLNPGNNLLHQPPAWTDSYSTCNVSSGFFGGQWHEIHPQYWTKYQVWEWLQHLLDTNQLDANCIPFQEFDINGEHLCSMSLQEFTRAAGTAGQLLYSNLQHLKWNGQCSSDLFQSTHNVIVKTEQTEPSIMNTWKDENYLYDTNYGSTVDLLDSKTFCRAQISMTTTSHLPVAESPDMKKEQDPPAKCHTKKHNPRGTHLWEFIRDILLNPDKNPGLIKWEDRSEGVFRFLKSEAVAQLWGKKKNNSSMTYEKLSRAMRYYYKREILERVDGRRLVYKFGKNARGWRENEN
# In short: as §1
# SPIB = SPIB (Homo sapiens, UniProt Q01892 1-262)
# Chain of SPIB (Q01892 whole entry): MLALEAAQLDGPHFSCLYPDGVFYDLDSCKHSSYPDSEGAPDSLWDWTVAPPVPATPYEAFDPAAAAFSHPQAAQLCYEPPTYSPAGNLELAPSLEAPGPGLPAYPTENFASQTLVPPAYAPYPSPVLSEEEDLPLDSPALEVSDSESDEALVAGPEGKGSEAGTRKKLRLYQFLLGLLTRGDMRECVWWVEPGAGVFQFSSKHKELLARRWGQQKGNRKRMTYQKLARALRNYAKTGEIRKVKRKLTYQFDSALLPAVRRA
# In short: as §1
# ELK3 = biological target: T5, ELK3 (Homo sapiens, UniProt P41970 1-407)
# T5 sequence: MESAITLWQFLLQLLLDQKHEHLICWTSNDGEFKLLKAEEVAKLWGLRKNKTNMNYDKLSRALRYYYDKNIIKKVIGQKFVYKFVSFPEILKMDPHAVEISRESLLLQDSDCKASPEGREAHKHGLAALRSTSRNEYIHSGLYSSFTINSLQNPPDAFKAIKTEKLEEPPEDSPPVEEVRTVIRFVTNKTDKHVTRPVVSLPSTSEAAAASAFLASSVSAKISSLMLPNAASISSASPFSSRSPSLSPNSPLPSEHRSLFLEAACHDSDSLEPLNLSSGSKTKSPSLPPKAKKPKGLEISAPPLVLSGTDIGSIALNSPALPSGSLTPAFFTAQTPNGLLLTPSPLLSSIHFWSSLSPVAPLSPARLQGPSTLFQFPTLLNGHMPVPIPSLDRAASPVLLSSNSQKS
# In short: as §1
# SPIC = biological target: T6, SPIC (Homo sapiens, UniProt Q8N5J4 1-248)
# T6 sequence: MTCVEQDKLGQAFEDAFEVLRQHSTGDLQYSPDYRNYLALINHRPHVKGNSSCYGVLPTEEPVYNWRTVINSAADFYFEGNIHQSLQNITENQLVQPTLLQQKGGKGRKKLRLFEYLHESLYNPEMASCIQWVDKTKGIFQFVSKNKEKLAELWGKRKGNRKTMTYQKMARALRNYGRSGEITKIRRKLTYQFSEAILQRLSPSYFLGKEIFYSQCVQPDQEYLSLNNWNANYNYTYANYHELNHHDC
# In short: as §1
# ELK4 = biological target: T7, ELK4 (Homo sapiens, UniProt P28324-2 1-405)
# T7 sequence: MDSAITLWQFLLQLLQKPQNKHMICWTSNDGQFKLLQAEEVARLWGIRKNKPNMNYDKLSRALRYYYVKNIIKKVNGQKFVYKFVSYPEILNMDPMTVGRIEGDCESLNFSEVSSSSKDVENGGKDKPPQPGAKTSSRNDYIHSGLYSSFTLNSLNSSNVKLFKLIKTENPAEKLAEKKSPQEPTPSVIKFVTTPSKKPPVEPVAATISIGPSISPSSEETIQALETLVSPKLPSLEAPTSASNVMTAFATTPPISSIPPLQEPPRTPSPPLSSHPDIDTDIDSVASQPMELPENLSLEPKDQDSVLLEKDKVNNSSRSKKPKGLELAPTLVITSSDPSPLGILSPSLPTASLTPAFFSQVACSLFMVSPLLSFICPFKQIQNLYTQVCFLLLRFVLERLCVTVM
# In short: as §1
# ELF3 = biological target: T8, ELF3 (Homo sapiens, UniProt P78545 1-371)
# T8 sequence: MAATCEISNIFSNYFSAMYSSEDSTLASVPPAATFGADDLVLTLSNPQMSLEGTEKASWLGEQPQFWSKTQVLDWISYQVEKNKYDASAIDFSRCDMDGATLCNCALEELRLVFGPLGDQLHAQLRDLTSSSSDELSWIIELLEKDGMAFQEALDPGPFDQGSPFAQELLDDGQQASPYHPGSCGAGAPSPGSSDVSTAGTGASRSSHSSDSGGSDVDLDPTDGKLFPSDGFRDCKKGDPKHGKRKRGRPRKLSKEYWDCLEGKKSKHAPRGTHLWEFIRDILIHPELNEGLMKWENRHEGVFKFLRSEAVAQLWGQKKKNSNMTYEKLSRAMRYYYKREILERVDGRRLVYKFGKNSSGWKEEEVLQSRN
# In short: as §1
# ETV1 = ETV1 (Homo sapiens, UniProt P50549 1-477)
# Chain of ETV1 (P50549 whole entry): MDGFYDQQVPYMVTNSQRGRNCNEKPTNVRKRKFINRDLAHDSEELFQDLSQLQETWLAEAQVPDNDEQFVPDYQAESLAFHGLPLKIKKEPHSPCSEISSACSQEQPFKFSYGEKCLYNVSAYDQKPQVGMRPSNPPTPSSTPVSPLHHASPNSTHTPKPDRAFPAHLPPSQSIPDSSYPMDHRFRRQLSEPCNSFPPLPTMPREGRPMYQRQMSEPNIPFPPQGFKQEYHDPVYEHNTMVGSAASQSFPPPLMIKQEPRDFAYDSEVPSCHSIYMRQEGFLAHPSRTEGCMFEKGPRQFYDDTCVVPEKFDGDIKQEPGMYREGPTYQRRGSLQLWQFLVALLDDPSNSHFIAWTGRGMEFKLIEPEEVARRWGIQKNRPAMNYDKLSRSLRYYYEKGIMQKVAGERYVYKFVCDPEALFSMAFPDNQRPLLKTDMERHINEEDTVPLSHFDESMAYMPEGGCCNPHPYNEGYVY
# In short: as §1
# ETV3L = biological target: T9, ETV3L (Homo sapiens, UniProt Q6ZN32 1-361)
# T9 sequence: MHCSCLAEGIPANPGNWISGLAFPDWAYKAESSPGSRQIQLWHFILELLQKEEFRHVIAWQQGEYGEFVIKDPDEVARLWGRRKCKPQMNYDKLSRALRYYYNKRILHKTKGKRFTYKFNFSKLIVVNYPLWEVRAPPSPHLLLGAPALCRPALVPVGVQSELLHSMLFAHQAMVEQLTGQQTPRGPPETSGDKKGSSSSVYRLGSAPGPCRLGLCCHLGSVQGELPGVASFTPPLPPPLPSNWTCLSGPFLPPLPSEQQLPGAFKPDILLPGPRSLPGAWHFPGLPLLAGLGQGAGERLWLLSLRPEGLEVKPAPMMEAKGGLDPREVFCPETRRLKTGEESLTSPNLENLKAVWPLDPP
# In short: as §1
# ETV7 = biological target: T10, ETV7 (Homo sapiens, UniProt Q9Y603 1-341)
# T10 sequence: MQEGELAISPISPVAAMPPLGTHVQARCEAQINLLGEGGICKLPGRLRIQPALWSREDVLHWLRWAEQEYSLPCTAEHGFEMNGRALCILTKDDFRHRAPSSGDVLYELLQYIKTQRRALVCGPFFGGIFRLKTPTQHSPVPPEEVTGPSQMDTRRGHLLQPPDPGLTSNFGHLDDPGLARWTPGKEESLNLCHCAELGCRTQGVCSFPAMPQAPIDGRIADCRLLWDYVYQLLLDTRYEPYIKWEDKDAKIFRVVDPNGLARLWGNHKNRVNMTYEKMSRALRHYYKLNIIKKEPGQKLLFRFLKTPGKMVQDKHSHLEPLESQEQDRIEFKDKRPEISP
# In short: as §1
# ETV3 = biological target: T11, ETV3 (Homo sapiens, UniProt P41162-2 1-143)
# T11 sequence: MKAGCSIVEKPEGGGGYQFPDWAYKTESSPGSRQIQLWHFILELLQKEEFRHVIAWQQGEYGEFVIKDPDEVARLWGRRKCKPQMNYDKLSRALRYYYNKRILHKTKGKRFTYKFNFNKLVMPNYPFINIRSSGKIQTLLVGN
# In short: as §1
# ETV6 = ETV6 (Homo sapiens, UniProt P41212 1-452)
# Chain of ETV6 (P41212 whole entry): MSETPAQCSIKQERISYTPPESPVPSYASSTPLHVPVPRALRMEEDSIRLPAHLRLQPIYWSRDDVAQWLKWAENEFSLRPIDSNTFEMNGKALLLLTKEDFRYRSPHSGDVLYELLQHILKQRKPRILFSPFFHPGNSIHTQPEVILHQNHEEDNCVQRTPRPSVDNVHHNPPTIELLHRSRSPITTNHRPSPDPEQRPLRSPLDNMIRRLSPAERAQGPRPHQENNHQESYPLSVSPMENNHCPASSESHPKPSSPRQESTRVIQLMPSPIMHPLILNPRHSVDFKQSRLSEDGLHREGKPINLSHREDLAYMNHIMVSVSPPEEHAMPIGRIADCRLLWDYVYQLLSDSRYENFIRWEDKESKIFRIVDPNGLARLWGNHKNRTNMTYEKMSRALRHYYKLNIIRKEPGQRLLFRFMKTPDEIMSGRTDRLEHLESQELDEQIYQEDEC
# In short: as §1
sequence,measurement,setting,value
TAAAGG,binding signal,ELK1,"1.03 fold enrichment (6-mer frequency, TF over GST control)"
same,binding signal,GABPA,"1.03 fold enrichment (6-mer frequency, TF over GST control)"
same,binding signal,ERG,"1.03 fold enrichment (6-mer frequency, TF over GST control)"
same,binding signal,ELF1,"1.08 fold enrichment (6-mer frequency, TF over GST control)"
same,binding signal,EHF,"1.12 fold enrichment (6-mer frequency, TF over GST control)"
same,binding signal,SPIB,"1.03 fold enrichment (6-mer frequency, TF over GST control)"
same,binding signal,ELK3,"1.1 fold enrichment (6-mer frequency, TF over GST control)"
same,binding signal,SPIC,"1.11 fold enrichment (6-mer frequency, TF over GST control)"
same,binding signal,ELK4,"1.07 fold enrichment (6-mer frequency, TF over GST control)"
same,binding signal,ELF3,"1.1 fold enrichment (6-mer frequency, TF over GST control)"
same,binding signal,ETV1,"1.03 fold enrichment (6-mer frequency, TF over GST control)"
same,binding signal,ETV3L,"1.04 fold enrichment (6-mer frequency, TF over GST control)"
same,binding signal,ETV7,"1.09 fold enrichment (6-mer frequency, TF over GST control)"
same,binding signal,ETV3,"1.09 fold enrichment (6-mer frequency, TF over GST control)"
same,binding signal,ETV6,"1.07 fold enrichment (6-mer frequency, TF over GST control)"
